Screening results deposited in PubChem by several laboratories.
Rows were chosen to be rich in hits. Some 4.4% of all compounds tested hit in one or more screens of this group.
PfHsp90 yeast 2 = reduces growth (ATP signal) of yeast expressing P. falciparum Hsp90 | S. cerevisiae expressing PfHsp90, BacTiter-Glo ATP, 48 h; yeast lacking PDR1 and PDR3 efflux regulators | inhibition, % at 9.4 µM | 310,000 compounds, 0.32% hits;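 active = every replicate shows inhibition above about 80%, whatever the replicate mean, limit read from the data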
tim10-1 inh = growth inhibitors of tim10-1 mutant yeast | S. cerevisiae tim10-1 ts strain growth, BacTiter-Glo, 24 h | inhibition, % at 20 µM | 330,000 compounds, 2.2% hits;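 active = inhibition of at least 40%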;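 note: mutant grown at 25 °C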
SKKanGAS inh = SKKanGAS growth inhibition. 300,000 compounds, 1.3% hits. S. pyogenes SKKanGAS, kanamycin growth, BacTiter-Glo, 6 h. inhibition, % at 7.5 µM;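 active = mean replicate score, as percent of positive control median, at least 50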;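 note: strain carries kanamycin resistance gene driven by streptokinase promoter and grows in 40 µg/ml kanamycin; loss of luminescence reflects streptokinase promoter inhibition or plain growth inhibition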
TIM10 inh = TIM10 yeast growth inhibition; S. cerevisiae TIM10 strain growth, BacTiter-Glo luminescence, 24 h; inhibition, % at 10 µM; 330,000 compounds, 1.4% hits;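 active = inhibition of 40% or more at the single tested concentration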;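 note: wild-type TIM10 isogenic control strain grown at permissive 25 °C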
tim23-1 inh = tim23-1 yeast growth inhibition | 330,000 compounds, 1.3% hits | inhibition, % at 20 µM | AID 463212 | S. cerevisiae tim23-1 growth, BacTiter-Glo luminescence, 24 h;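 active = growth inhibition of the mutant yeast at or above 50%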;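 note: temperature-sensitive mutant grown at 25 °C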
tim10 confirm = TIM10 yeast growth inhibition, confirmed; S. cerevisiae tim10 strain growth, BacTiter-Glo luminescence, 24 h; AID 463215; inhibition, % at 10 µM; 4,600 compounds, 63% hits; shares compounds with TIM10 inh;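 active = inhibition of yeast growth at or above a set limit in either of two replicates at 10 µM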; note: this counterscreen used the strain with wild-type TIM10
Large screens that a line does not name were inactive (follow-up assays come after a bar, where shown).

Cc1ccccc1CSCCNC(=O)c1ccccc1	none
O=C(c1cc2c(=O)n3ccccc3nc2s1)N1CCN(Cc2ccccc2)CC1	none
Cc1nc(Nc2c(Cl)cccc2Cl)sc1C(=O)Nc1ccccc1	TIM10 inh 44 | tim10 confirm inactive
Cc1cccc(C)c1N/C=C/c1onc(C)c1[N+](=O)[O-]	none
CCOc1ccc(/C=N/n2c(SC)nnc2-c2ccccc2)cc1OCC	TIM10 inh 43.2 | tim10 confirm inactive
CCCn1c(NC(=O)C2CCN(C(=O)c3ccccc3C)CC2)nc2ccccc21	none
CC(=O)Nc1ccc(C(=O)OCC(=O)Nc2c(C)n(C)n(-c3ccccc3)c2=O)cc1	none (no result: SKKanGAS inh)
COc1ccc(CNS(=O)(=O)c2ccc3c(c2)N(C(C)=O)CCO3)cc1	TIM10 inh 46 | tim10 confirm inactive
CC(C)(C)OC(=O)C[C@H]1C/C=C\C[C@@H](CC(=O)N(CCO)Cc2ccccc2)C(=O)N2CCC[C@H]2COC1=O	none (no result: SKKanGAS inh)
CCOC(=O)C1=C(N)Oc2ccc3ccccc3c2C1c1cccnc1 (stereo unspecified)	TIM10 inh 45.7 | tim10 confirm inactive
COc1ccccc1N(CC(=O)Nc1cc(S(=O)(=O)N(C)C)ccc1C)S(=O)(=O)c1cccs1	none (no result: SKKanGAS inh)
Cc1nc(N2CCOCC2)c2c(C)c(C(=O)Nc3ccccc3Cl)sc2n1	none
COc1ccc(Cc2nc(C)cc(Cl)n2)cc1[N+](=O)[O-]	TIM10 inh 42 | tim10 confirm inactive
N#Cc1ccc(N[C@@H]2CCN3C(=O)c4ccccc4[C@@H]3C[C@H]2O)cc1	none (no result: SKKanGAS inh)
Cc1cccc2cc(C#N)c(NCCCNS(=O)(=O)c3ccc(Cl)cc3)nc12	none
CC(/C=C1\SC(=S)N(NS(=O)(=O)c2ccc(C)cc2)C1=O)=C\c1ccccc1	SKKanGAS inh 78.3, TIM10 inh 48.2 | tim10 confirm inactive
COc1ccc(CCNc2oc(COc3ccc(F)cc3)nc2C#N)cc1	TIM10 inh 43 (no result: SKKanGAS inh) | tim10 confirm 36
CCOC(=O)c1c(C)[nH]c(C(=O)CN(C)CC(=O)Nc2ccccc2Cl)c1C	none (no result: SKKanGAS inh)
CSc1nc(NCc2ccco2)c2ccccc2n1	TIM10 inh 40 | tim10 confirm inactive
O=C(N/N=C/c1sc2ccccc2c1O)c1ccccc1	PfHsp90 yeast 2 100.1, SKKanGAS inh 90.1, TIM10 inh 40.3 | tim10 confirm inactive
Cc1ccc(S(=O)(=O)NCc2ccc(C(=O)NCCCN3CCC(Cc4ccccc4)CC3)cc2)cc1	none
CC(/C=C1\SC(=S)N(CCC(=O)Nc2ccc(O)cc2)C1=O)=C\c1ccccc1	none
Cc1onc(-c2c(Cl)cccc2Cl)c1C(=O)N1CCN(c2ccccc2)CC1	TIM10 inh 42 | tim10 confirm inactive
O=c1c2ccccc2sn1-c1ccc(F)cc1	TIM10 inh 55 (no result: SKKanGAS inh) | tim10 confirm 64
O=C(Cn1nnc(-c2ccccc2)n1)N/N=C/c1cccc([N+](=O)[O-])c1	none
O=C(COc1ccccc1)NCC(c1ccco1)N1CCN(c2ccccc2F)CC1 (stereo unspecified)	none (no result: PfHsp90 yeast 2)
O=S(=O)(c1ccc(NC(=S)Nc2ccccc2)cc1)N1CCOCC1	none
Cc1ccc(C(=O)Nc2ccc(C(=O)NCC3CCCO3)cc2)cc1 (stereo unspecified)	none
CN(C)c1ccc(/C=C/C(=O)c2ccc3c(c2)OCCO3)cc1[N+](=O)[O-]	TIM10 inh 43 | tim10 confirm inactive
O=C(O)c1ccc(SCc2ccccc2)nc1	none
Cc1ccc(-n2nnc3c(=O)oc4ccccc4c32)cc1	TIM10 inh 77 | tim10 confirm 91
CCn1nc(C)c(/C=N/NC(=S)Nc2ccc(Cl)cc2Cl)c1C	TIM10 inh 42.3 | tim10 confirm inactive
O=C(OCc1ccccc1F)c1cnc(Cl)c(Cl)c1	none
COc1ccc(NC(=O)/C(C#N)=C/c2ccc(Sc3nncn3C)c([N+](=O)[O-])c2)cc1	TIM10 inh 54.0 | tim10 confirm inactive
Cc1cc(=O)[nH]c(N/N=C/c2c(C)nn(-c3ccccc3)c2C)n1	none
COc1ccc(NC(=S)NNC(=O)COc2ccc(Cl)cc2Cl)cc1	TIM10 inh 46.6 | tim10 confirm inactive
CNC(=O)c1ccc(Nc2nc(-c3ccccc3)nc3ccccc23)cc1	TIM10 inh 40 | tim10 confirm inactive
Cc1ccc(NC(=O)c2ccc(Cl)c(S(=O)(=O)N3CCCCC3)c2)nc1	none (no result: SKKanGAS inh)
CC(=O)Nc1cc(C(=O)N2CCc3ccccc3C2)ccc1Sc1ccc(Cl)cc1	TIM10 inh 41.6 | tim10 confirm inactive
CC1CCCCN1C(=O)COc1ccccc1F (stereo unspecified)	none
COc1ccc(N2CCC(CNC(=S)Nc3c(C)cc(C)cc3C)C2)cc1 (stereo unspecified)	TIM10 inh 40 | tim10 confirm 56
Cc1ccc(C)c2nc3sc(C(=O)N4CCCc5ccccc54)c(N)c3cc12	TIM10 inh 46 | tim10 confirm inactive
CC1(C)Oc2ccc3ccc(=O)oc3c2/C(=C/NC2CCCCC2)C1=O	TIM10 inh 54 | tim10 confirm 42
O=C1CC2(CCN1)CCN(Cc1ccccc1)CC2	none (no result: tim10-1 inh, SKKanGAS inh, TIM10 inh, tim23-1 inh)
Cc1cc(Br)c(OCc2ccc(C(=O)N/N=C3\CC4CC=CC34)cc2)c(Br)c1 (stereo unspecified)	SKKanGAS inh 68.1, TIM10 inh 42.4 | tim10 confirm 43.8
CNS(=O)(=O)c1cccc(C(=O)OCc2cc(=O)oc3c(C)c(O)ccc23)c1	none
Clc1cccc(Oc2cnc3ccccc3n2)c1	none
CCN1/C(=C/C=C/C=C/C=C/c2sc3ccccc3[n+]2CC)Sc2ccccc21	none
CCN1C/C(=C/c2ccc(OC)c(O)c2)C(=O)/C(=C/c2ccc(OC)c(O)c2)C1	TIM10 inh 50 | tim10 confirm 45
O=C(Oc1ccc2c(=O)c(Cl)coc2c1)c1cccnc1	TIM10 inh 45.1 | tim10 confirm inactive
CC[C@@]1(c2ccccc2)C(=O)N(C(=O)OC)N1C(=O)OC	none
O=C(COC(=O)c1ccccc1Nc1ccc(SC(F)F)cc1)NC1CC1	TIM10 inh 51 | tim10 confirm 37
NC(=O)c1ncn([C@@H]2O[C@H](CNCc3ccc(-c4cc(C(F)(F)F)ccc4Cl)o3)[C@@H](O)[C@H]2O)n1	none (no result: tim10-1 inh, SKKanGAS inh, TIM10 inh, tim23-1 inh)
O=S(=O)(c1ccc(-c2nc3ccccc3s2)cc1)N1CCCC1	none
COc1cc(C(=O)Oc2cc(N)n(S(=O)(=O)c3ccccc3)n2)cc(OC)c1OC	none
O=C1N=c2ccccc2=C1c1sc(=S)n(NC(=O)c2ccccc2)c1O	none
COc1ccc2sc(N(CCCN(C)C)C(=O)c3ccc(S(=O)(=O)N4CCc5ccccc5C4)cc3)nc2c1	none
COc1ccc(Oc2nc(-c3ccccn3)nc3ccccc23)cc1	SKKanGAS inh 80, TIM10 inh 41 (no result: PfHsp90 yeast 2) | tim10 confirm 34
CCN(CC)CCCNC(=O)CCc1c(C)n(CC)c2cc(-c3ccccc3OC)nn2c1=O	none
Cc1ccc(S(=O)(=O)N2CCN(S(=O)(=O)c3ccccc3Br)C2=O)cc1	none (no result: SKKanGAS inh)
COc1ccc(/C=N/NC(=S)NCC2CCCO2)cc1 (stereo unspecified)	TIM10 inh 44 | tim10 confirm inactive
